Screening results as filed in PubChem.
Hits are enriched below; roughly 12% of the tested compounds scored in any of these assays.
ROMK primary = modulators of human ROMK potassium channel; Tet-inducible ROMK, thallium flux fluorescence; actives lie on both sides; B-score at 10 µM; hit rate 2% among 130,000; AID 1918;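 active means signal ratio slope over the read window, or its plate-corrected B-score, at least 3 SD from the plate mean, either direction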;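 further: B-score of the F/F0 ratio slope over 7 to 12 s after thallium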
Insulin prom up = MIN6 insulin promoter up-regulation; MIN6 insulin promoter-GFP reporter, high-content imaging; stronger effect = higher value; z-score at 5 µM; hit rate 0.3% among 190,000;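 active means z-score above 3 at 5 µM with at least 500 cells counted in the well; inconclusive means wells under 500 cells, flagged as cytotoxic or low count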
Insulin prom inh = TRM-6 insulin promoter activity inhibition; TRM-6 cells (human fetal islet line), insulin promoter-eGFP reporter, imaging; reporter expression induced with tamoxifen; inhibition, % at 2 µM; hit rate 0.9% among 130,000; AID 1273;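 active means inhibition above the mean plus 3 SD, with well images judged a real hit on visual review, cut at about 60% in these data, passing the limit was not always enough; inconclusive means inhibition over the cutoff but images rejected on review; inactive means inhibition not above the cutoff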
WT yeast gro inh = growth inhibition of WT yeast, mitochondrial fusion screen; inhibition, % at 10 µM; AID 1362; mitochondrial fusion phenotypic screen, WT strain; hit rate 2.1% among 190,000; in the data active means inhibition above about 58%; tested in S. cerevisiae
Lmaj promast = Leishmania major promastigote growth inhibition. Leishmania major promastigotes, resazurin fluorescence viability. inhibition, % at 10 µM. hit rate 9% among 200,000. AID 1063; in the data active means inhibition above about 50%;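 further: promastigotes grown with compound for 44 hours at 28 °C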
KCC2 mod = modulates chloride dependent transport by human KCC2; Q9H2X9; KCC2 cells, thallium flux FluoZin-2 fluorescence; B-score of Tl+ flux slope (higher = more flux/activation; lower = inhibition) at 10 µM; hit rate 2.2% among 190,000; AID 1456;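 active means thallium flux slope and its plate-corrected score both differing from the plate sample mean at a set confidence after two filtering rounds, in either direction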;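 further: slope of fluorescence scaled to starting intensity during 10 to 20 s after thallium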
Target sequence (Q9H2X9 whole entry, looked up): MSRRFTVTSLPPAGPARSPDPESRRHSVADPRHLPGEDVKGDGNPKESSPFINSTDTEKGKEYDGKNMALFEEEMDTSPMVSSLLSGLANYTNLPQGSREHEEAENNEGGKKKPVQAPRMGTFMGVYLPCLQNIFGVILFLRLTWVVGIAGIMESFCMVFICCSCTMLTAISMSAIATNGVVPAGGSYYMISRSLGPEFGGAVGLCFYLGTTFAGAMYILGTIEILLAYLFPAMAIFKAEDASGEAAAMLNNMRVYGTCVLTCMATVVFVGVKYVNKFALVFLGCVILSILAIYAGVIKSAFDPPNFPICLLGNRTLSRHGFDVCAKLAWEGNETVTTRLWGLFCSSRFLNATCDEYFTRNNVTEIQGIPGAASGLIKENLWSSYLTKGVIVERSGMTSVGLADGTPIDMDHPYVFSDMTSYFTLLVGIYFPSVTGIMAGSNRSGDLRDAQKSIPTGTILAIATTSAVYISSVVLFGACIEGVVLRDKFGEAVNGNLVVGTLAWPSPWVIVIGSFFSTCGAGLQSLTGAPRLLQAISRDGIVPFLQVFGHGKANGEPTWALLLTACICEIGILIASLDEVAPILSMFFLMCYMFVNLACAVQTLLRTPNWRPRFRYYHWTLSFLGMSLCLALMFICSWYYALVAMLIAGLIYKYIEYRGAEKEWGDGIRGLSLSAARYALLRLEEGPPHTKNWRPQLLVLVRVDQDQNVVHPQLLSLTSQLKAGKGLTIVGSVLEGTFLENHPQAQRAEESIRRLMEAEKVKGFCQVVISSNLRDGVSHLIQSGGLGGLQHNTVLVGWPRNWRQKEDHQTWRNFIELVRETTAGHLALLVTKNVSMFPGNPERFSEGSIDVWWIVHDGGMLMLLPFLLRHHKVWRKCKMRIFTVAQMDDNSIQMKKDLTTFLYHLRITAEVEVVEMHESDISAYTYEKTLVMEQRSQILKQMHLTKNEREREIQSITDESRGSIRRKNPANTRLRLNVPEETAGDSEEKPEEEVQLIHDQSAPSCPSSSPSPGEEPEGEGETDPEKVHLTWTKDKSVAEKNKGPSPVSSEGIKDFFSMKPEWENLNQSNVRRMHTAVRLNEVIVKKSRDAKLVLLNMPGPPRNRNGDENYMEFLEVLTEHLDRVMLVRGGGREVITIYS
ROMK hit retest = human ROMK channel modulation, retest confirmation. shares compounds with ROMK primary. ROMK thallium flux, fluorescence ratio; stronger effect = lower value. normalized thallium flux (F/F0 slope) at 10 µM. hit rate 54% among 3,000;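 active means Flux at 10 µM at least 3 SD below or above vehicle control mean in one or both replicates; inconclusive means no clear call, values can overlap the other calls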
Numbers without * were called inactive.

`CC1=NOC(=O)/C1=C\c1ccc(-c2cc(Cl)ccc2Cl)o1` gave ROMK primary -3.7*, Insulin prom up -0.53, Insulin prom inh 28.1, WT yeast gro inh 54.2, Lmaj promast 99.1*, KCC2 mod 0.815 and ROMK hit retest inconclusive.
Cc1ccc2oc(=O)n(CC(=O)OC(C)C)c2c1 was read as ROMK primary 0.413, Insulin prom up 0.15, Insulin prom inh 25.0, WT yeast gro inh -13.5, Lmaj promast -1.2 and KCC2 mod 1.4.
For COc1ccc(CCNC(=O)c2cccnc2)cc1OC the results were ROMK primary -0.244, Insulin prom up 0.75, WT yeast gro inh 4.3 and Lmaj promast -5.6.
`CC(C)Sc1nc2c(c(=O)[nH]1)C(c1cccs1)C1=C(CC(C)(C)CC1=O)N2` (stereo not given) gave Insulin prom up 1.2, WT yeast gro inh 3.6, Lmaj promast -5.6 and KCC2 mod -0.103.
`CC(=O)Nc1cccc(C(=O)/C=C/c2ccc(F)cc2)c1` gave ROMK primary -3.71*, Insulin prom up -1.13, WT yeast gro inh -5.4, Lmaj promast 100.2*, KCC2 mod -0.166 and ROMK hit retest 0.0526*.
Screening Cc1c([N+](=O)[O-])cc(S(=O)(=O)Nc2ccncc2)cc1[N+](=O)[O-] returned ROMK primary -4.19*, Insulin prom up 0.01, WT yeast gro inh -9.8, Lmaj promast 2.5, KCC2 mod 1.92 and ROMK hit retest 0.0787.
COc1ccc(C(C(=O)NC2CCCCC2)N(C(=O)c2sc(C)nc2C)c2ccccc2)cc1 (stereo not given) was read as ROMK primary 0.583, Insulin prom inh -6.7, WT yeast gro inh -4.7, Lmaj promast -1.3 and KCC2 mod 1.05.
COc1ccc(-n2cc(C(=O)c3cc(Cl)ccc3O)cc(C#N)c2=O)cc1 was read as ROMK primary 2.69*, Insulin prom up -0.16, Insulin prom inh -8.6, WT yeast gro inh 44.4, Lmaj promast 29.9, KCC2 mod -0.0259 and ROMK hit retest 0.0753.
O=C(OCC(=O)N1CCCc2ccccc21)c1cnc(Cl)c(Cl)c1 was read as Insulin prom up -0.3, WT yeast gro inh -14.1, Lmaj promast -6.3 and KCC2 mod -0.773.
For CC(NC(=O)COc1ccc(/C=N/NS(=O)(=O)c2ccccc2)cc1)c1ccccc1 (stereo not given) the results were Insulin prom up -0.06, Insulin prom inh -10.0, WT yeast gro inh 15.5 and Lmaj promast -4.2.
OC(COCc1cccs1)CN1CCN(c2cccc(Cl)c2)CC1 (stereo not given) was read as ROMK primary -2.57*, Insulin prom up inconclusive, Insulin prom inh -16.0, WT yeast gro inh -17.9, Lmaj promast 98.6*, KCC2 mod -0.171 and ROMK hit retest 0.0542*.
For CCOCCCNC(=O)c1ccc2c(c1)N=C(CC)c1cc(Br)ccc1S2 the results were ROMK primary 4.07*, Insulin prom up -1.22, Insulin prom inh -273.3, WT yeast gro inh 4.5, Lmaj promast 12.0, KCC2 mod -0.746 and ROMK hit retest 0.0839.
For O=[N+]([O-])c1ccc(Sc2ccccn2)nc1 the results were Insulin prom up 0.48 and KCC2 mod 1.54.
For O=C(N/N=C/C=C/c1ccccc1)c1n[nH]c2c1CCC2 the results were ROMK primary 3.96*, Insulin prom inh 24.3, WT yeast gro inh 20.4, Lmaj promast 5.6, KCC2 mod 0.483 and ROMK hit retest 0.09.
For CN(C)Cc1c(-c2ccc(Cl)cc2)nc2ccccn12 the results were ROMK primary -0.0886, Insulin prom up -0.25, WT yeast gro inh -1.8, Lmaj promast 29.2 and KCC2 mod 0.774.
For Cc1ccc(S(=O)(=O)NC(CC(=O)NCc2ccco2)c2ccco2)cc1 (stereo not given) the results were ROMK primary 2.79*, Insulin prom up -0.05, Insulin prom inh -28.6, WT yeast gro inh 9.4, Lmaj promast 5.3 and ROMK hit retest inconclusive.
For NC/C(=N\O)c1ccc(Cl)cc1Cl the results were ROMK primary -4.5*, Insulin prom up -0.7, Insulin prom inh 46.7, WT yeast gro inh 10.2, Lmaj promast 11.5 and ROMK hit retest 0.0561*.
For Nc1c(C(=O)N/N=C/c2ccc(OCc3ccccc3)cc2)cnn1-c1ccccc1 the results were ROMK primary -12.9*, Insulin prom up 0.24, KCC2 mod 2.32 and ROMK hit retest 0.0751.
For CN=C1c2c(-c3ccccc3)c3cc(OC)ccc3n2CCN1C the results were ROMK primary -3.69*, Insulin prom up -0.33, Insulin prom inh 10.3, WT yeast gro inh 15.4, Lmaj promast 40.3 and ROMK hit retest 0.0668*.
Screening CCOc1c(Br)cc(/C=C2/SC(=O)N(CC(=O)N3CCCC3)C2=O)cc1OC returned ROMK primary 0.383, Insulin prom up -0.27, WT yeast gro inh -13.6 and Lmaj promast -4.7.
Screening CCOC(=O)C1=C(c2ccccc2)OC(N)=C(C#N)C1c1ccncc1 (stereo not given) returned ROMK primary -0.419, Insulin prom up 0.5, WT yeast gro inh 7.8, Lmaj promast -0.3 and KCC2 mod 0.00818.
CC1(C)Cc2c(C#N)c(SCCOc3ccccc3)nc(N3CCOCC3)c2CO1 was read as Insulin prom up -3.51, Insulin prom inh 0.0, WT yeast gro inh 19.9, Lmaj promast 1.9, KCC2 mod 0.455 and ROMK hit retest inconclusive.
`CC1CCCN(C(=O)c2ccccc2OC2CCN(S(C)(=O)=O)CC2)C1` (stereo not given) gave ROMK primary 0.00342, Insulin prom inh 33.3, WT yeast gro inh 5.6, Lmaj promast 3.8 and KCC2 mod 0.102.
Screening C/C(=N\NC(=O)COc1cc(C)cc(C)c1)c1ccc(N2CCOCC2)cc1 returned Insulin prom up -0.2, WT yeast gro inh -0.1, Lmaj promast 0.4 and KCC2 mod -0.49.
`O=C(O)c1ccc(Cn2cnc3scc(-c4ccccc4)c3c2=O)cc1` gave ROMK primary -6.05*, Insulin prom up 0.27, Insulin prom inh -76.5, WT yeast gro inh 4.6, Lmaj promast -0.1, KCC2 mod -0.401 and ROMK hit retest 0.0551*.
Screening CCOC(=O)c1cnc(-n2nc(C)cc2C)nc1NC1CCCCC1 returned ROMK primary -4.68*, Insulin prom up inconclusive, Insulin prom inh 35.7, WT yeast gro inh 82.3*, Lmaj promast 100.2* and ROMK hit retest 0.0563*.
Screening CC1=C(C)CS(=O)N(S(=O)(=O)c2ccccc2)C1 (stereo not given) returned ROMK primary -5.49*, Insulin prom up -0.85, Insulin prom inh 29.2, WT yeast gro inh -0.3, Lmaj promast -2.5 and ROMK hit retest 0.0471*.
`Fc1ccc(C2=NNC(=NCc3ccccc3)SC2)cc1F` gave ROMK primary -2.97*, Insulin prom up -0.62, Insulin prom inh -28.6, WT yeast gro inh 23.5, Lmaj promast 11.6, KCC2 mod 1.13 and ROMK hit retest inconclusive.
`O=C1c2ccccc2C(=O)N1CCCCN(C(=O)c1ccco1)c1ccc(Cl)cc1` gave ROMK primary -3.4*, Insulin prom inh -92.9, WT yeast gro inh 5.9, Lmaj promast 21.3 and ROMK hit retest 0.0492*.
